From PubChem BioAssay (NCATS) come the findings set out here.

Inconclusive results are not listed. A number with no mark means an inactive call. Calls follow the shape of the dose curve; as a rule, active = well fitted inhibition curve with a large enough effect; inconclusive = small, poorly fitted or top-dose-only effect, or effect the other way; inactive = flat fitted curve, though single readings scatter.
% is scaled to controls: 0 for no effect and ±100 for the full control effect.

Sequence of ATP-dependent 6-phosphofructokinase (Trypanosoma brucei brucei) (O15648 whole entry, looked up): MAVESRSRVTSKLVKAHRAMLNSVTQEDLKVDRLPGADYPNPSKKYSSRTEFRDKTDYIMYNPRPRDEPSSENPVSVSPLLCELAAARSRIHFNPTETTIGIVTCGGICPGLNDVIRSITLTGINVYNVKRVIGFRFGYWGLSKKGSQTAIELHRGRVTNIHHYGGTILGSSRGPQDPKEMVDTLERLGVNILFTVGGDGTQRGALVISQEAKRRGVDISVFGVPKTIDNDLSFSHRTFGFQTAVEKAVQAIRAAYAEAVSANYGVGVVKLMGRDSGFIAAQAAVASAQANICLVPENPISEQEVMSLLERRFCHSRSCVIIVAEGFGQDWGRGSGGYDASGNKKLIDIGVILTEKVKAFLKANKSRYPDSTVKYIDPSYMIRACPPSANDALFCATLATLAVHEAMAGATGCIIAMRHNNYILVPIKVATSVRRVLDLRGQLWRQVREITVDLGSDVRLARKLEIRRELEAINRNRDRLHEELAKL

This experiment has as its target ATP-dependent 6-phosphofructokinase (Trypanosoma brucei brucei) (UniProt O15648). Kind of experiment: qHTS Assay to Find Inhibitors of T. brucei phosphofructokinase: hit validation (AID 492961). The settings on record: T. brucei PFK, ADP-Glo luminescence; series mostly up to 51.4 µM; activity change, negative = inhibition: at the top concentration. The procedure, abridged:
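Luminescence from ADP-Glo reports ADP generated as T. brucei PFK (1.25 nM) phosphorylates 0.5 mM fructose-6-phosphate using 0.1 mM ATP. Reactions ran 45 min at room temperature, pH 8.0.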
For orientation: qHTS replaces the single test concentration by a dilution series.
As for `NCC(O)CC(=O)O` (stereo not given), the “activity change, negative = inhibition” value is -0.586%.
The value for `Cc1cc(=O)c(C(=O)N[C@@H](C(=O)N[C@@H]2C(=O)N3C(C(=O)O)=C(CSc4nnnn4C)CS[C@H]23)c2ccc(O)cc2)c[nH]1` was -6.54%; that for `CC(C)=CCC/C(C)=C/C=C/C(C)=C/C=C/C(C)=C/C=C/C=C(C)/C=C/C=C(C)/C=C/C=C(\C)CCC=C(C)C` was -1.38%.
With `O=C(O)CCCC/C=C(\c1ccccc1)c1cccnc1`, the “activity change, negative = inhibition” value is 11.3%.
The value for `CN1CCc2c(c3ccccc3n2Cc2ccccc2)C1` was -8.94% [at 24.3 µM].
Regarding `C=CC(=O)O`, the “activity change, negative = inhibition” value is -0.601%.
For the compound `FC(F)(F)COCC(F)(F)F`, the “activity change, negative = inhibition” value is 2.37%.
On to `CCOc1ccc(NC(=S)Nc2ccc(OCC)cc2)cc1`, for which the “activity change, negative = inhibition” value was -6.78%.
With `CC(=O)Nc1c(I)c(C(=O)O)c(I)c(N(C)C(C)=O)c1I` the figure was 5.61%; with `[O]=[Bi][O]C(=O)[O][Bi]=[O]`, 3.68%.
Turning to `NCC[C@H](O)C(=O)N[C@@H]1C[C@H](N)[C@@H](O[C@H]2O[C@H](CN)CC[C@H]2N)[C@H](O)[C@H]1O[C@H]1O[C@H](CO)[C@@H](O)[C@H](N)[C@H]1O`, the “activity change, negative = inhibition” value is 7.52%.
With `CCCOc1cc(N)ccc1C(=O)OCCN(CC)CC` the figure was 2.39% [at 24.3 µM].
In the case of `CCCOC(=O)c1ccccc1O`, the “activity change, negative = inhibition” value is 7.82%.
As to `CC(C)O`, the “activity change, negative = inhibition” value was 9.22%.
With `CC12CCC(C[N+](C)(CCC[N+](C)(C)C)C1)C2(C)C` (stereo not given), the “activity change, negative = inhibition” value was 0%.
For the compound `C[C@H]1O[C@@H](O[C@H]2[C@@H](O)C[C@H](O[C@H]3[C@@H](O)C[C@H](O[C@H]4CC[C@@]5(C)[C@H](CC[C@@H]6[C@@H]5C[C@@H](O)[C@]5(C)[C@@H](C7=CC(=O)OC7)CC[C@]65O)C4)O[C@@H]3C)O[C@@H]2C)C[C@H](O)[C@@H]1O`, the “activity change, negative = inhibition” value is 7.41%.
With `Cc1ccc(S(=O)(=O)O)cc1C` the figure was 0.91%; with `CN(C)C(=O)CCSC(SCCC(=O)O)c1cccc(/C=C/c2ccc3ccc(Cl)cc3n2)c1` (stereo not given), 7.34%.
Consider `OC[C@H]1O[C@@H]2O[C@H]3[C@H](O)[C@@H](O)[C@@H](O[C@H]4[C@H](O)[C@@H](O)[C@@H](O[C@H]5[C@H](O)[C@@H](O)[C@@H](O[C@H]6[C@H](O)[C@@H](O)[C@@H](O[C@H]7[C@H](O)[C@@H](O)[C@@H](O[C@H]1[C@H](O)[C@H]2O)O[C@@H]7CO)O[C@@H]6CO)O[C@@H]5CO)O[C@@H]4CO)O[C@@H]3CO`, for which the “activity change, negative = inhibition” value was -4.5%.
Take `OB(O)O`: the “activity change, negative = inhibition” value is -1.62%.
As to `O=C1CCC(c2ccccc2)(C2CCN(Cc3ccccc3)CC2)C(=O)N1` (stereo not given), the “activity change, negative = inhibition” value is -4.14%.
`CC[C@H]1OC(=O)[C@H](C)[C@@H](O[C@H]2C[C@@](C)(OC)[C@@H](O)[C@H](C)O2)[C@H](C)[C@@H](O[C@@H]2O[C@H](C)C[C@H](N(C)C)[C@H]2O)[C@](C)(O)C[C@@H](C)CN(C)[C@H](C)[C@@H](O)[C@]1(C)O`: the “activity change, negative = inhibition” value is 6.63%.
Consider `NC(=O)C1c2ccccc2CCc2ccccc21`, for which the “activity change, negative = inhibition” value is 6.08%.
Regarding `O=C(O)[C@H]1CN(C/C=C/P(=O)(O)O)CCN1`, the “activity change, negative = inhibition” value was -2.35%.
With `O=C(OCc1ccccc1)c1ccc(O)cc1` the figure was 0.719%; with `C[C@H](O)CN(C)C`, -1.72%; with `CC(CC=O)CCCC(C)(C)O` (stereo not given), -2%.
Take `OCCOCCOCCO`: the “activity change, negative = inhibition” value was -4.82%.
Regarding `COC(=O)CC[C@H](N)C(=O)O`, the “activity change, negative = inhibition” value was -3.73%.
As to `Cc1cccc(C)c1NC(=O)NC1=CCCN1C`, the “activity change, negative = inhibition” value is -3.07%.
With `C=CCOc1ccc(CC(=O)O)cc1Cl`, the “activity change, negative = inhibition” value is 4.11%.
As to `CCc1ncnc2cc(OC)c(OC)cc12`, the “activity change, negative = inhibition” value is 6.35%.
The value for `COc1ccc2c(=O)c(C)c(-c3ccccc3)oc2c1CN(C)C` was 0.568%.
On to `Cn1c(O)c(N=NC(N)=S)c2ccccc21`, for which the “activity change, negative = inhibition” value is 14.4%.
`COc1ccc(C[C@H](C)NC[C@@H](O)c2ccc(O)c(NC=O)c2)cc1`: the “activity change, negative = inhibition” value is -0.559%.
